Results reported in PubChem BioAssay (EPA / NIEHS).
Records with an inconclusive call do not appear. Some structures have more than one record in an assay (separate samples or runs), and their calls can disagree. The source made the active and inactive calls. Rule for the calls, unless noted: active = hit-call score of the fitted dose curve at least 0.9, where 1 is the maximum; inconclusive = response in the unintended direction; inactive = score below 0.9.

Legend:
[1] = target: Bile acid receptor (Homo sapiens) (UniProt Q96RI1); assay: ATG_IR1_CIS: Attagene CIS-FACTORIAL HepG2 Assay for human Nuclear Receptor Subfamily 1 Group H Member 4 (NR1H4), IR1 submotif (AID 2282946; active = hit-call score of the fitted dose curve at least 0.9, where 1 is the maximum; inactive = score below 0.9); conditions: IR1 reporter transcription, actives raise or lower the signal
Procedure, shortened: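 HepG2 cells transiently transfected with multiplexed cis-element reporter units read endogenous transcription factor activity. After 24 h compound exposure, reporter mRNA was quantified by RT-PCR, fluorescent labelling, HpaI digestion and capillary electrophoresis; bidirectional fitting versus DMSO baseline.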

[2] = ATG_M_19_TRANS: Attagene TRANS-FACTORIAL HepG2 Assay for M19 Transcription Factor (Internal Marker) (AID 2282974); conditions: HepG2 Attagene TRANS-FACTORIAL M19 internal marker reporter
Procedure, shortened: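 Background-control readout: after 24 h chemical exposure of transfected HepG2 carrying GAL4-driven reporter units, RNA was reverse-transcribed, amplified, fluorescently labeled and sized by capillary electrophoresis; gain-of-signal fit against DMSO.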

[3] = ATG_GAL4_TRANS: Attagene TRANS-FACTORIAL HepG2 Assay for GAL4 (Internal Marker) (AID 2282976); conditions: HepG2 Attagene TRANS GAL4 internal marker reporter
Procedure, shortened: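 HepG2 cells transiently transfected with multiplexed GAL4-UAS reporter constructs were dosed for 24 h. Reporter mRNA was measured by RT-PCR, 6-FAM primer extension, HpaI digestion and capillary electrophoresis, and gain of signal was fitted relative to DMSO.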

[4] = target: Oxysterols receptor LXR-alpha (Homo sapiens) (UniProt Q13133); assay: ATG_LXRa_TRANS: Attagene TRANS-FACTORIAL HepG2 Assay for human Liver X Receptor alpha (LXRa) (AID 2282980); conditions: HepG2 Attagene TRANS reporter, LXRa transactivation
Sequence of Oxysterols receptor LXR-alpha (Homo sapiens) (Q13133 whole entry, looked up, the tested form may be a part): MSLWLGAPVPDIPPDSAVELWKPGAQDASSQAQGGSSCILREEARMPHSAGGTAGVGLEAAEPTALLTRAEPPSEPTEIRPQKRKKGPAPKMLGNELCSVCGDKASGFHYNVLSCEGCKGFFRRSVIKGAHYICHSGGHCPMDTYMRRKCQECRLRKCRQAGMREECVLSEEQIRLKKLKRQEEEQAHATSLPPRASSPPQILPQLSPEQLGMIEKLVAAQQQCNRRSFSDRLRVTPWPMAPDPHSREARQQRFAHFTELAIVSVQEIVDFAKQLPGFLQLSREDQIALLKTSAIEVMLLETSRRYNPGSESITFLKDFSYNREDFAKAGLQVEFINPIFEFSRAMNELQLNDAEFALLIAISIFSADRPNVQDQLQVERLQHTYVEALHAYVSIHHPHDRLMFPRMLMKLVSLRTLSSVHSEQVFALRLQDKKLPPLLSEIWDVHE
Procedure, shortened: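 HepG2 cells were transiently transfected with multiplexed reporter units driven by chimeric LXRa–GAL4 fusion proteins, then dosed for 24 h. Reporter mRNA was quantified by RT-PCR, fluorescent labelling and capillary electrophoresis; gain of signal fitted against DMSO baseline.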

[5] = target: human Peroxisome Proliferator-activated Receptor alpha (PPARa), PPARA (gene 5465) (UniProt Q07869); assay: ATG_PPARa_TRANS: Attagene TRANS-FACTORIAL HepG2 Assay for human Peroxisome Proliferator-activated Receptor alpha (PPARa) (AID 2283001);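 for AC50: potency for gain of reporter signal over DMSO so agonist or activator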
Sequence of human Peroxisome Proliferator-activated Receptor alpha (PPARa), PPARA (gene 5465) (Q07869 whole entry, looked up, the tested form may be a part): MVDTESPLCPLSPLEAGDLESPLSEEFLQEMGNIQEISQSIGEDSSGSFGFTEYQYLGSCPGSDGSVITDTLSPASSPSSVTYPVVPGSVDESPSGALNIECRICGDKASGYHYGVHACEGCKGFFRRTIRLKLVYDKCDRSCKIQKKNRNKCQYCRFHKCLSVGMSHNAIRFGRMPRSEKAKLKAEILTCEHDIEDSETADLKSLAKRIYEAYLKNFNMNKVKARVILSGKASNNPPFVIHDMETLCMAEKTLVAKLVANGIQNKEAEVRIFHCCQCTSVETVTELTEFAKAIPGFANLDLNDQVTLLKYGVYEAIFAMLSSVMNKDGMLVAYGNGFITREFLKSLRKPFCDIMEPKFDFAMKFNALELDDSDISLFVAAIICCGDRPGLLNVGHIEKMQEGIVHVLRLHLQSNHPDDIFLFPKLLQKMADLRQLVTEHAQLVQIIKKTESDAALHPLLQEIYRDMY
Procedure, shortened: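 Reporter transcripts quantified by RT-PCR plus capillary electrophoresis after 24 h treatment, fitted upward relative to DMSO. Cells: human HepG2 transiently carrying multiple GAL4-UAS reporter units driven by NR-Gal4 chimeras.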

[6] = target: human RAR-related Orphan Receptor beta (RORb), RORB (gene 6096) (UniProt Q92753); assay: ATG_RORb_TRANS: Attagene TRANS-FACTORIAL HepG2 Assay for human RAR-related Orphan Receptor beta (RORb) (AID 2283010)
Sequence of human RAR-related Orphan Receptor beta (RORb), RORB (gene 6096) (Q92753 whole entry, looked up, the tested form may be a part): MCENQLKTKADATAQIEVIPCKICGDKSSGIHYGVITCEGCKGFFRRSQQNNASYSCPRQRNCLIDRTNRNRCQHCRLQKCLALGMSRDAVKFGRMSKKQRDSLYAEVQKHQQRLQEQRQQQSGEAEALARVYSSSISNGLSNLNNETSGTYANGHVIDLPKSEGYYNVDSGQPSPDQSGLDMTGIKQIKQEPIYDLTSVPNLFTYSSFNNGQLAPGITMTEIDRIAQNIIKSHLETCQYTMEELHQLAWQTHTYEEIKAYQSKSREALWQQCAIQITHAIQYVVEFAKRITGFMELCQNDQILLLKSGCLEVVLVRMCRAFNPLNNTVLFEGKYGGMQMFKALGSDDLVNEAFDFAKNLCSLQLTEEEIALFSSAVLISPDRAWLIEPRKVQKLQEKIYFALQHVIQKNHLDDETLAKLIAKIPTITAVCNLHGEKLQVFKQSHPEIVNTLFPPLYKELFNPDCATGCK
Procedure, shortened: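 Read-out is reporter mRNA induction, quantified by RT-PCR with fluorescent capillary electrophoresis, 24 h post-dose in transiently transfected HepG2 expressing exogenous NR-Gal4 chimera. Activity fitted upward versus DMSO.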

[7] = target: human Retinoid X Receptor beta (RXRb), RXRB (gene 6257) (UniProt P28702); assay: ATG_RXRb_TRANS: Attagene TRANS-FACTORIAL HepG2 Assay for human Retinoid X Receptor beta (RXRb) (AID 2283013)
Sequence of human Retinoid X Receptor beta (RXRb), RXRB (gene 6257) (P28702 whole entry, looked up, the tested form may be a part): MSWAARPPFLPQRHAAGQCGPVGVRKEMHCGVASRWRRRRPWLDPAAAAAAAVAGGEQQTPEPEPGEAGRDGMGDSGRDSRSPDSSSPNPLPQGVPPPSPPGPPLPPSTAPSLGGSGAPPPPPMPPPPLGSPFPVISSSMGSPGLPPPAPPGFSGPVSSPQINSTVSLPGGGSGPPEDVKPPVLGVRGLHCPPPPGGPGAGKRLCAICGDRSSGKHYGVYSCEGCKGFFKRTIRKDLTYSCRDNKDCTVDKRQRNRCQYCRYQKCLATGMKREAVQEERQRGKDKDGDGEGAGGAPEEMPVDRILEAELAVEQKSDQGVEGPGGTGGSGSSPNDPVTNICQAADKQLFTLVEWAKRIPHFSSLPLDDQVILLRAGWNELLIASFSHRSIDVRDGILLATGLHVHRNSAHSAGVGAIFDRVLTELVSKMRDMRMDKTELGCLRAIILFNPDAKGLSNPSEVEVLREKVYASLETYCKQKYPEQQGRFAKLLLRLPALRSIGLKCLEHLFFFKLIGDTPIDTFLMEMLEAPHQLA
Procedure, shortened: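 Readout is reporter transcript induction after 24 h dosing. It is measured by RT-PCR of total RNA followed by fluorescent capillary electrophoresis. HepG2 liver cells carry transfected multiple reporter units driven by an exogenous RXRb-Gal4 fusion; activity is relative to DMSO.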

[8] = target: human Thyroid Receptor alpha (THRa1), THRA (gene 7067) (UniProt P10827); assay: ATG_THRa1_TRANS: Attagene TRANS-FACTORIAL HepG2 Assay for human Thyroid Receptor alpha (THRa1) (AID 2283014)
Procedure, shortened: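 HepG2 cells transiently transfected with multiplexed GAL4-UAS reporter units for exogenous chimeric THRa1-Gal4; reporter mRNA measured 24 h after dosing by RT-PCR, 6-FAM labelling, HpaI digestion and capillary electrophoresis. Gain-of-signal fitted versus DMSO baseline.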

[9] = ACEA_ER_AUC_viability: ACEA Biosciences xCELLigence Real-Time Cell Analysis on Estrogen Receptor Agonism for Viability (AID 2283782);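 note: hit means loss of impedance signal meaning reduced cell growth or viability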
Procedure, shortened: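 Viability endpoint: reduced impedance area under the curve relative to DMSO, recorded by real-time electrode sensing over ~80 h of continuous exposure. Duplicate plates of T47D in hormone-depleted medium; eight concentrations, 1:4 dilutions, 100 uM maximum.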

[10] = CCTE_Harrill_HTTr_Apoptosis_MCF7: CCTE's 6-hour Apoptosis Assessment for the High-Throughput Transcriptomics (HTTr) Platform, in MCF-7 cells cultured in DMEM + 10% fetal bovine serum, Harrill Lab (AID 2284011; active = hit-call score of the fitted dose curve at least 0.9, where 1 is the maximum; inactive = score below 0.9)
Procedure, shortened: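 MCF-7 cells in DMEM + 10% fetal bovine serum were exposed to chemicals for 6 hours over an eight-point dilution series. Caspase-3/7 activation was imaged by high content imaging with CellEvent Caspase 3/7 Green; bidirectional fitting used DMSO as baseline.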

[11] = target: Retinoic acid receptor alpha (Homo sapiens) (UniProt P10276); assay: ATG_DR5_RAR_CIS: Attagene CIS-FACTORIAL HepG2 Assay for human Retinoic Acid Receptor Alpha (RARE), DR5 submotif (AID 2282934; active = hit-call score of the fitted dose curve at least 0.9, where 1 is the maximum; inactive = score below 0.9); conditions: HepG2 Attagene cis-factorial RARE DR5 reporter, mRNA; actives raise or lower the signal
Sequence of Retinoic acid receptor alpha (Homo sapiens) (P10276 whole entry, looked up): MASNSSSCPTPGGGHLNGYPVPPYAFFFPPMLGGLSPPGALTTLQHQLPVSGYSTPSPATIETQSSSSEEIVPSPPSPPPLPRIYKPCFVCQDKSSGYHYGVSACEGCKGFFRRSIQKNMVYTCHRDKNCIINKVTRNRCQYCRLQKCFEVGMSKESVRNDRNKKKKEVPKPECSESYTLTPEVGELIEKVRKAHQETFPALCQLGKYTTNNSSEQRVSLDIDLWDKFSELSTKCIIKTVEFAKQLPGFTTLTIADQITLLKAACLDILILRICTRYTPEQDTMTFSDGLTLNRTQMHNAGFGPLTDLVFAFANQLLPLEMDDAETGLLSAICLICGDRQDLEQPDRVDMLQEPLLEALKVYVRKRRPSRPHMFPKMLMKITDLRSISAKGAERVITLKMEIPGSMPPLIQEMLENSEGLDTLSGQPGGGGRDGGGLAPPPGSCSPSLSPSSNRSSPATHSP
Procedure, shortened: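 Transient MRTU transfection of HepG2; 24 h compound treatment; TriZol RNA, oligo(dT) RT, PCR, FAM labelling, capillary electrophoresis. Bidirectional fit vs DMSO. Endogenous TF activity at DR5 RARE.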

[12] = target: Hepatocyte nuclear factor 4-alpha (Homo sapiens) (UniProt P41235); assay: ATG_HNF4a_TRANS: Attagene TRANS-FACTORIAL HepG2 Assay for human Hepatocyte Nuclear Factor 4 alpha (HNF4a) (AID 2282982); conditions: HepG2 HNF4a transactivation reporter, mRNA readout
Sequence of Hepatocyte nuclear factor 4-alpha (Homo sapiens) (P41235 whole entry, looked up, the tested form may be a part): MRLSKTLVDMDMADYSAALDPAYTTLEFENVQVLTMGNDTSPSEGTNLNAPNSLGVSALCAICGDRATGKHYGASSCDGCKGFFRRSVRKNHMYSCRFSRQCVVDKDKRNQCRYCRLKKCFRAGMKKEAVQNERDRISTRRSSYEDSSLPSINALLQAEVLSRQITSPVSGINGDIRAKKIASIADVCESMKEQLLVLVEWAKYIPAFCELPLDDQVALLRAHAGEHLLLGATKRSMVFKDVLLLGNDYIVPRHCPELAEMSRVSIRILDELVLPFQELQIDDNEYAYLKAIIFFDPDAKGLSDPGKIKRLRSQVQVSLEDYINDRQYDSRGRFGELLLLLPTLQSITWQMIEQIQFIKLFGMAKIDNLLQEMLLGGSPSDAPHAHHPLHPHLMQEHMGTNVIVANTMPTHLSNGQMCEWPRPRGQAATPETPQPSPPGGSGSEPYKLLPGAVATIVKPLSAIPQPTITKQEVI
Procedure, shortened: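 Activity of an exogenous HNF4a–Gal4 fusion scored as induced GAL4-UAS reporter transcripts after 24 h chemical exposure of transfected human HepG2 cells. Read-out via RT-PCR with 6-FAM labelling and capillary electrophoresis; rise over DMSO baseline.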

[13] = target: human Peroxisome Proliferator-activated Receptor delta (PPARd), PPARD (gene 5467) (UniProt Q03181); assay: ATG_PPARd_TRANS: Attagene TRANS-FACTORIAL HepG2 Assay for human Peroxisome Proliferator-activated Receptor delta (PPARd) (AID 2283002)
Sequence of human Peroxisome Proliferator-activated Receptor delta (PPARd), PPARD (gene 5467) (Q03181 whole entry, looked up, the tested form may be a part): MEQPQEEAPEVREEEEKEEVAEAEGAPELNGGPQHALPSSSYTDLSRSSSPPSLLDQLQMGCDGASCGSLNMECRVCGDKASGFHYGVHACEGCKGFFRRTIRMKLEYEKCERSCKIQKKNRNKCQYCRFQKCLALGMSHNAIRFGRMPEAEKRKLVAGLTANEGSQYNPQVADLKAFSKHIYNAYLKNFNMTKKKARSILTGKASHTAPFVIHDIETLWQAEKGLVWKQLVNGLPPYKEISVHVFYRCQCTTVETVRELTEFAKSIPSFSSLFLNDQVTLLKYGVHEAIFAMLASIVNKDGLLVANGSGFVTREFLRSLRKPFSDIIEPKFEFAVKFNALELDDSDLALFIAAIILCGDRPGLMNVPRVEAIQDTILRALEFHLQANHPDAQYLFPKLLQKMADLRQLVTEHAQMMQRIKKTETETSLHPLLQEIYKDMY
Procedure, shortened: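 Transient HepG2 transfection (multiple GAL4-UAS RTUs, chimeric receptor-Gal4); 24 h dosing; total RNA → oligo(dT) RT → PCR → 6-FAM primer extension → HpaI cut → CE. Positive direction vs DMSO.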

[14] = target: human Vitamin D Receptor (VDR), VDR (gene 7421) (UniProt P11473); assay: ATG_VDR_TRANS: Attagene TRANS-FACTORIAL HepG2 Assay for human Vitamin D Receptor (VDR) (AID 2283022)
Sequence of human Vitamin D Receptor (VDR), VDR (gene 7421) (P11473 whole entry, looked up, the tested form may be a part): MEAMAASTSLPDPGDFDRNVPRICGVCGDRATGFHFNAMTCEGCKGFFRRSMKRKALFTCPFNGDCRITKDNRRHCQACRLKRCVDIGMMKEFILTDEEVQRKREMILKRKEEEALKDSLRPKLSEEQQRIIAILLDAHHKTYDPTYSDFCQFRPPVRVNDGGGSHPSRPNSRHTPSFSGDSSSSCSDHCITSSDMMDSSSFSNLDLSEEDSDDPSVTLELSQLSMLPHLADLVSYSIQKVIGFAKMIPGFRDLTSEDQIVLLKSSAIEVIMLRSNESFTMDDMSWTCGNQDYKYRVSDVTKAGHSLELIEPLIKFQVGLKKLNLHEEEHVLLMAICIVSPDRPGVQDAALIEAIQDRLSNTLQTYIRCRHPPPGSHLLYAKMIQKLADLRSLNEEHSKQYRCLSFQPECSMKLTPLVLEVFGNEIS
Procedure, shortened: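 HepG2 cells were transiently transfected with multiple GAL4-UAS reporter units, so signal reflects exogenous chimeric receptor-Gal4 activity. After 24 h compound exposure, reporter mRNA was measured by RT-PCR, fluorescent labelling and capillary electrophoresis, fitted for gain of signal versus DMSO.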

[15] = TOX21_p53_BLA_p2_viability: Viability Assessment in the Tox21 HCT-116 p53 Agonism Beta-lactamase Assay, Phase 2 (AID 2283591);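 note: compound exposure lasted 16 h at 37 °C; actives lower the ATP signal meaning cytotoxicity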
Procedure, shortened: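 Cytotoxicity readout: CellTiter-Glo ATP luminescence, 30 min at room temperature, after the beta-lactamase read. Cells were HCT116 exposed 16 h at 37C to compounds pin-transferred at 217-fold dilution from DMSO stocks.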

[16] = TOX21_p53_BLA_p4_viability: Viability Assessment in the Tox21 HCT-116 p53 Agonism Beta-lactamase Assay, Phase 4 (AID 2283597);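 note: hits lower the luminescence signal meaning cytotoxicity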
Procedure, shortened: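 Cytotoxicity was inferred from loss of CellTiter-Glo luminescence. HCT116 cells had been dosed with compounds after 5 h plating, incubated 16 h at 37C and 5% CO2, and exposed to the CCF4-AM substrate for 2 h.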

[17] = TOX21_p53_BLA_p5_viability: Viability Assessment in the Tox21 HCT-116 p53 Agonism Beta-lactamase Assay, Phase 5 (AID 2283600)
Procedure, shortened: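 Luciferase-coupled ATP quantitation of cells treated for 16 h (37C, 5% CO2) with test chemicals delivered in DMSO via a 217-fold dilution; 4000 cells/well; reagent incubated 30 min at room temperature before luminescence reading.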

[18] = target: Oxysterols receptor LXR-beta (Homo sapiens) (UniProt P55055); assay: ATG_LXRb_TRANS: Attagene TRANS-FACTORIAL HepG2 Assay for human Liver X Receptor beta (LXRb) (AID 2282981); conditions: HepG2 Attagene TRANS GAL4-LXRb reporter, mRNA
Sequence of Oxysterols receptor LXR-beta (Homo sapiens) (P55055 whole entry, looked up, the tested form may be a part): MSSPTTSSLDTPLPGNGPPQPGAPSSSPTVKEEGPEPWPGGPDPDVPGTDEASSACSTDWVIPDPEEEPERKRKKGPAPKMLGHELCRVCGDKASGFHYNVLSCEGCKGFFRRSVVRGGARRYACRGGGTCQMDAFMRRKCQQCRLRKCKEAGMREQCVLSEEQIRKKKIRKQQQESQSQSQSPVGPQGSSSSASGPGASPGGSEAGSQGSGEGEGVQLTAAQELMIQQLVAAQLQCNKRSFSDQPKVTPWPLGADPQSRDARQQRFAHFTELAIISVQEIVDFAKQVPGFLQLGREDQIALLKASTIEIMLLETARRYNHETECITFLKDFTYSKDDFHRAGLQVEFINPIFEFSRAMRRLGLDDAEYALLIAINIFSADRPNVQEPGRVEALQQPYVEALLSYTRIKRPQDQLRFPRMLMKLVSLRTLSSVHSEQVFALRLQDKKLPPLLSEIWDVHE
Procedure, shortened: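 After 24 h chemical treatment of transfected HepG2 cells carrying exogenous NR-Gal4 chimeras, reporter mRNA was quantified by fluorescent RT-PCR and capillary electrophoresis; activity taken as increase over DMSO controls.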

[19] = TOX21_p53_BLA_p3_viability: Viability Assessment in the Tox21 HCT-116 p53 Agonism Beta-lactamase Assay, Phase 3 (AID 2283593);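 note: cells exposed to compound for 16 h before reading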
Procedure, shortened: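 Cellular ATP was quantified by CellTiter-Glo luminescence, read after 30 min at room temperature. Beforehand, HCT116 cells (4000/well) received compound 5 h post-seeding, 217-fold diluted from DMSO, then incubated 16 h at 37C.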

[20] = target: Nuclear receptor subfamily 1 group I member 3 (Homo sapiens) (UniProt Q14994); assay: ATG_CAR_TRANS: Attagene TRANS-FACTORIAL HepG2 Assay for human Constitutive Androstane Receptor (CAR) (AID 2282969); conditions: HepG2 Attagene TRANS-FACTORIAL CAR reporter;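 note: activators raise reporter mRNA above DMSO so AC50 marks induction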
Sequence of Nuclear receptor subfamily 1 group I member 3 (Homo sapiens) (Q14994 whole entry, looked up, the tested form may be a part): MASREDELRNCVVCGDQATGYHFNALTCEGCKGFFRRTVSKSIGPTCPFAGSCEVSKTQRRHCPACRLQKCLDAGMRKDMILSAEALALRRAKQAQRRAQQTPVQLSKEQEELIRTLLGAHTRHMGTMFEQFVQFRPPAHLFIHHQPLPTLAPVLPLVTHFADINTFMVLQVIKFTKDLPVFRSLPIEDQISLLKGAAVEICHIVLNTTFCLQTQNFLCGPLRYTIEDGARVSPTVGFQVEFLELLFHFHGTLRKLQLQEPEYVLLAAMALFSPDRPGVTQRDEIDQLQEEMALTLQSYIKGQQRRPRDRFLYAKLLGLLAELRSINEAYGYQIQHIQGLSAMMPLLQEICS
Procedure, shortened: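 Signal is reporter mRNA induction relative to DMSO, measured 24 h after dosing by RT-PCR with fluorescent primer extension and capillary electrophoresis. Human HepG2 liver cells carried transiently transfected chimeric NR-Gal4/GAL4-UAS reporter constructs.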

Measured: AC50

C=COCCCl
inactive: [1] | [2] | [3] | [4] | [5] | [6] | [7] | [8] | [9] | [10]

Cc1ccc(N(SC(F)(Cl)Cl)S(=O)(=O)N(C)C)cc1
active: [16] 87.1 µM
not listed: [2] | [3] | [5] | [6] | [9] | [18] | [19] | [20]
inactive: all other assays above

CN1C[C@H](C(=O)N[C@]2(C)O[C@@]3(O)[C@@H]4CCCN4C(=O)[C@H](Cc4ccccc4)N3C2=O)C=C2c3cccc4[nH]cc(c34)C[C@H]21
active: [16] 71.4 µM
inactive: [1] | [2] | [3] | [18] | [8] | [14] | [15] | [19] | [16] | [17]

SCc1ccco1
active: [5] 33 µM
inactive: [1] | [20] | [2] | [12] | [13] | [7] | [14] | [9]

CN(C)N
inactive: [11] | [3] | [18] | [12] | [5] | [14] | [19] | [16] | [9] | [10]

Oc1ccc(Cl)cc1
inactive: [11] | [20] | [4] | [12] | [8] | [14] | [15] | [17] | [9] | [10]

CCOC(=O)NC(=S)Nc1ccccc1NC(=S)NC(=O)OCC
inactive: [11] | [12] | [5] | [13] | [6] | [8] | [14] | [19] | [16] | [17] | [10]

Nc1c(Cl)c(Cl)c(Cl)c(Cl)c1Cl
inactive: [11] | [4] | [5] | [13] | [8] | [14] | [9]
active: [20] 27.3 µM | [18] 26.1 µM | [7] 28.6 µM

CCOP(O)OCC
inactive: [11] | [12] | [13] | [8] | [14]

CCc1cccc(C)c1N(C(=O)CCl)[C@@H](C)COC
inactive: [11] | [20] | [2] | [7] | [14] | [19] | [16] | [17] | [10]

N#Cc1cc(I)c(O)c(I)c1
active: [5] 8.29 µM
not listed: [1] | [4] | [6] | [7] | [9] | [13] | [15] | [17]
inactive: all other assays above

CN(N=O)c1ccccc1
inactive: [1] | [20] | [18] | [12] | [5] | [6] | [14]

ClCCCCCCCl
inactive: [11] | [4] | [18] | [5] | [6] | [7] | [14]
